Assay results reported in ChEMBL document CHEMBL1157539, “Thousands of chemical starting points for antimalarial lead identification” (Nature, 2010).

Legend:
Format in all cases: functional
Plasmodium falciparum [1] = assay: GSK_TCMDC: Inhibition of Plasmodium falciparum 3D7 in whole red blood cells, using parasite LDH activity as an index of growth. Test compounds present at 2uM
Plasmodium falciparum [2] = assay: GSK_TCMDC: Inhibition of Plasmodium falciparum Dd2 in whole red blood cells, using parasite LDH activity as an index of growth. Test compounds present at 2uM
HepG2 = assay: GSK_TCMDC: Percent inhibition of human HepG2 cell line. Test compounds present at 10uM.

Row | Compound | Inhibition (Plasmodium falciparum [1]) [%] | Inhibition (Plasmodium falciparum [2]) [%] | Inhibition (HepG2) [%]
1 | Fc1cc(Cl)ccc1Nc1ccnc2cc(-c3ccc(CN4CCSCC4)o3)ccc12 | 100 | 99 | 17
2 | Cl.Oc1ccc(Nc2nc(N3CCCC3)c3ccccc3n2)cc1 | 100 | 100 | 10
3 | CN(CCc1ccccc1)c1ncc(-c2cccc(CNCCC3CCCN3C)c2)cn1 (centres undefined) | 92 | 98 | 99
4 | COc1ccc(CNc2nc(NCc3ccccc3)c3cc(OC)c(OC)cc3n2)cc1OC | 100 | 99 | 24
5 | C(=NN=c1cc[nH]c2ccccc12)c1ccncc1 | 95 | 27 | 7
6 | C=CCOC(=O)N1CCC(CNCc2cccc(-c3ccc(-c4nc5cccc(C)c5[nH]4)s3)c2)C1.O=C(O)C(F)(F)F (centres undefined) | 100 | 82 | 11
7 | COc1ccc2nccc(N(C)CC3(O)CCN(CCc4ccc5c(c4)NC(=O)CS5)CC3)c2n1.Cl | 91 | 67 | 10
8 | Cc1cccc2nc(-c3ccc(-c4cccc(CNCCCNS(C)(=O)=O)c4)s3)[nH]c12.O=C(O)C(F)(F)F | 99 | 19 | 20
9 | Cc1c[nH]c2cc(/C=C/C(=O)NC3CCC(CCN4CCc5ccc(C#N)cc5CC4)CC3)ccc12.Cl (centres undefined) | 95 | 59 | 0
10 | Cc1cccc2nc(-c3ccc(-c4cccc(NC(=O)CCc5c[nH]cn5)c4)cc3)[nH]c12 | 100 | 14 | 13
11 | O=c1cc(NCCCNCc2cc(Cl)cc(Cl)c2OCc2ccccc2)[nH]c2ccccc12 | 91 | 50 | 0
12 | COc1ccc2nccc([C@@H](O)CN3CCC(NCc4[nH]c5ccccc5c4F)CC3)c2c1.O=C(O)C(=O)O | 100 | 61 | 19
13 | C=CCn1c(Cc2ccccc2)nnc1Sc1ccc(C#N)c([N+](=O)[O-])c1 | 86 | 43 | 7
14 | Cc1cc(OCCCN2CCC(NS(=O)(=O)c3cccc(Br)c3)CC2)c2ccccc2n1 | 95 | 28 | 28
15 | Cl.Oc1ccccc1Nc1nc(NCc2ccco2)c2ccccc2n1 | 99 | 71 | 0
16 | O=C(Nc1ccc(C(=O)OCC(c2ccccc2)c2ccccc2)cc1)N[C@@H](Cc1ccc(O)cc1)C(=O)NC1CCN(Cc2ccc(O)cc2)C1.O=C(O)C(F)(F)F (some centres undefined) | 96 | 0 | 0
17 | O=C(Nc1cccc(CN2CCCN(Cc3cccnc3)CC2)c1)c1cc2ccccc2s1.O=C(O)C(F)(F)F | 92 | 28 | 15
18 | CO/C(=C\C=C\c1cc2cc(Cl)c(Cl)cc2[nH]1)C(=O)NCCCCN1CCN(c2ccccc2OC)CC1 | 100 | 96 | 55
19 | Cc1ccc(-c2cc(C(=O)Nc3ccc(S(=O)(=O)N4CCCC(C)C4)cc3)[nH]n2)c(O)c1 (centres undefined) | 100 | 99 | 32
20 | COc1cc(Nc2ccnc3cc(-c4ccncc4)ccc23)cc(OC)c1OC.Cl | 89 | 39 | 9

Row | Compound | Inhibition (Plasmodium falciparum [1]) [%] | Inhibition (Plasmodium falciparum [2]) [%] | Inhibition (HepG2) [%]
21 | Clc1ccc(/N=C(/NCCCCCCCN/C(=N\c2ccc(Cl)cc2)Nc2ccc(Cl)cc2)Nc2ccc(Cl)cc2)cc1 | 100 | 99 | 100
22 | COC(=O)/C=C/c1ccc(CCC(C)NCC(O)c2cccc(Cl)c2)cc1 (centres undefined) | 94 | 77 | 5
23 | COc1ccc2[nH]cc(C3CCN(CCCCNC(=O)c4ccc(NC(=O)c5ccc(Cl)cc5)cc4)CC3)c2c1 | 98 | 16 | 17
24 | Cc1ccc(-c2ccc3c(c2)C=C(C(=O)NC2CCN(CCNC(=O)c4cccc(C(F)(F)F)c4)CC2)CCC3)cc1.O=C(O)C(F)(F)F | 100 | 56 | 25
25 | COc1cccc(Nc2nc(C)cc(NC3CCN(Cc4ccccc4)CC3)n2)c1 | 100 | 46 | 15
26 | COc1ccccc1N1CCN(c2cccc3c2nc(-c2cncc(C#N)c2)n3CCNCc2ccccc2)CC1.O=C(O)C(F)(F)F | 100 | 81 | 0
27 | CC(C)CNCc1ccc(-c2ccc(CN(CCCN3CCN(C)CC3)C(=O)/C=C/c3ccccc3)cc2)cc1.O=C(O)C(F)(F)F | 99 | 93 | 57
28 | COc1ccc2ncn(-c3ccc(C(N)=O)c(OCc4ccccc4C(F)(F)F)c3)c2c1 | 98 | 100 | 18
29 | O=c1cc(NCCCCNCc2cccc(C(F)(F)F)c2)[nH]c2ccccc12 | 94 | 34 | 13
30 | CCCCCCNC(=N)c1ccc2[nH]c(-c3ccc(O)cc3)nc2c1.Cl | 100 | 99 | 0
31 | CCC[C@@H]([C@@H](CC(C)C)C(=O)N[C@@H](CCCNc1nccc(C(F)(F)F)n1)C(=O)Nc1nccs1)N(O)C=O | 99 | 98 | 0
32 | O=C(Nc1cccc(-c2cc(-c3c(Cl)cccc3Cl)no2)c1)c1cncc(-c2cccs2)c1 | 91 | 39 | 0
33 | O=S(=O)(c1cc(Cl)c(Cl)cc1Cl)N1CCCCC(c2ccc(C(F)(F)F)cc2)=N1 | 98 | 99 | 9
34 | CC1CCCN(Cc2c(O)ccc3c(O)c(-c4nc5ccccc5s4)c(=N)oc23)C1 (centres undefined) | 100 | 99 | 20
35 | CC(=O)Nc1ccc(S(=O)(=O)N(Cc2cccc(Oc3ccccc3)c2)C2CCN(C/C=C(\C)CCC=C(C)C)CC2)cc1 | 100 | 99 | 22
36 | O=C(NCc1ccc(Cl)c(Cl)c1)c1cccc(C2CCCN(Cc3ccc4[nH]cnc4c3)C2)c1 (centres undefined) | 95 | 30 | 3
37 | CCN(CC)CCN(Cc1ccc(-c2ccc(C(F)(F)F)cc2)cc1)C(=O)Cn1c(CCc2cccc(C#N)c2)nc(=O)c2ccccc21.O=C(O)C(O)C(O)C(=O)O | 100 | 47 | 36
38 | Cc1cc(-c2ccc(NC(=O)c3coc4ccc(N5CC(C)N(C)C(C)C5)cc34)cc2C)cc(C)n1.Cl (centres undefined) | 94 | 62 | 13
39 | O=C(Nc1ccccc1)N(Cc1ccccc1-c1cccc(CNCCc2ccccc2)c1)C1CCN(Cc2ccccc2)CC1.O=C(O)C(F)(F)F | 100 | 59 | 95
40 | CC(C)c1ccc(C=CC(=O)N2CCC(CCN3CCC(c4c[nH]c5ccccc45)CC3)CC2)cc1 | 93 | 11 | 85

Row | Compound | Inhibition (Plasmodium falciparum [1]) [%] | Inhibition (Plasmodium falciparum [2]) [%] | Inhibition (HepG2) [%]
41 | Cc1cccc2nc(-c3ccc(-c4cccc(NC(=O)NCc5ccc(F)cc5)c4)cc3)[nH]c12 | 100 | 100 | 82
42 | CC(C)(C)NCCN(Cc1ccc(-c2ccc(C(F)(F)F)cc2)cc1)C(=O)Cn1c(SCc2ccc(F)cc2)nc(=O)c2c1CCC2.O=C(O)C(O)C(O)C(=O)O | 97 | 84 | 64
43 | N#Cc1ccc(N/C(=N\c2ccc(-c3ccccc3)cc2)NC2CCCc3ccccc32)c(O)c1 (centres undefined) | 99 | 98 | 0
44 | Cc1ccc(Cn2ncc(N3CCC(N)CC3)c(Cl)c2=O)cc1NC(=O)Nc1ccc(-c2ccccc2)cc1.O=C(O)C(F)(F)F | 90 | 25 | 29
45 | CCOc1ccc2nc(C)cc(N/N=C/c3cccc([N+](=O)[O-])c3)c2c1 | 100 | 93 | 7
46 | Cc1cccc2nc(-c3ccc(-c4ccc(CN5CCCC(O)C5)cc4)cc3)[nH]c12.O=C(O)C(F)(F)F (centres undefined) | 100 | 54 | 41
47 | Cc1cccc2nc(-c3cccc(-c4cccc(NC(=O)CC5NC(=O)c6ccccc65)c4)c3)[nH]c12 (centres undefined) | 92 | 49 | 8
48 | O=C(/C=C/c1ccc(Cl)c(Cl)c1)N1CCN(C(=O)Nc2ccc(F)c(Cl)c2)CC1 | 97 | 87 | 19
49 | CCN(CC)CCCNc1nccc(N2CCc3ncnc(Nc4ccc(OCc5cccc(F)c5)c(Cl)c4)c3C2)n1 | 100 | 95 | 100
50 | CN(C)c1ccc(-c2csc(C(=O)NC3CCCCN(Cc4ccc(C(C)(C)C)cc4)C3)c2)cc1.O=C(O)C(F)(F)F (centres undefined) | 84 | 55 | 17
51 | CC(=O)Nc1ccc(CN(C)C2CCN(c3cc(NC(=O)c4cccc(C)c4)ccn3)CC2)cc1.O=C(O)C(F)(F)F | 94 | 13 | 0
52 | Cc1ccc(Oc2ccc(CNc3nc(Nc4cccc(F)c4)nc(Nc4cccc(F)c4)n3)cc2)cc1 | 86 | 0 | 0
53 | O=C(O)C(F)(F)F.O=S(=O)(NCCN1CCCC1)c1ccc(-c2ccc(CNCc3ccsc3)cc2)s1 | 99 | 40 | 31
54 | COc1cccc(Nc2nc(C)cc(NCc3ccc(-c4c(C)noc4C)cc3)n2)c1 | 98 | 42 | 33
55 | COc1ccc(Cl)cc1NC(=O)Nc1cc(C)nc2ccccc12 | 100 | 99 | 10
56 | COc1cc(OC)cc(-c2nc3ccc(OCCN(C)C)c(C#N)c3[nH]2)c1 | 99 | 25 | 4
57 | CCNc1cc(C(=O)N[C@@H](Cc2cccc(Cl)c2)[C@H](O)CNC(C)CCCC(C)C)cc(N2CCCCS2(=O)=O)c1.Cl (some centres undefined) | 98 | 78 | 7
58 | COc1cc(Cl)c(C)cc1-n1cc(C(=O)c2cc(Br)ccc2O)cc(C#N)c1=O | 95 | 35 | 3
